# In publication PMC5540273 (PLoS ONE, 2017):
# Columns and labels:
# Conditions in all cases: concentration: 1 μM, replicates: in singlicate; n = 1
# CAMK1 = tested on: CAMK1
# CAMK2A = tested on: CAMK2A
# CAMK2B = tested on: CAMK2B
# CAMK2D = tested on: CAMK2D
# CAMK2G = tested on: CAMK2G
# CAMK4 = tested on: CAMK4
# CAMKK1 = tested on: CAMKK1
# CAMKK2 = tested on: CAMKK2
# CASK = tested on: CASK
# CDC2L1 = tested on: T1, CDC2L1
# T1 construct: gene CDK11B
# 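Also: KINOMEscan kinase panel screen.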
Compound,%Inh (CAMK1) [%],%Inh (CAMK2A) [%],%Inh (CAMK2B) [%],%Inh (CAMK2D) [%],%Inh (CAMK2G) [%],%Inh (CAMK4) [%],%Inh (CAMKK1) [%],%Inh (CAMKK2) [%],%Inh (CASK) [%],%Inh (CDC2L1) [%]
Cl.O=C(Nc1ccc(Oc2ccc3[nH]c(NC(=O)c4ccco4)nc3c2)cc1)Nc1cc(C(F)(F)F)ccc1F [GW683134],0,0,0,0,0,0,0,0,50,0
COc1cc(Nc2ccnc3cc(-c4ccncc4)ccc23)cc(OC)c1OC.Cl [GW494610],20,0,0,0,7,0,7,0,15,0
Cc1ccccc1CC(=O)N1CCc2cc(-c3cn(C)c4ncnc(N)c34)ccc21 [GSK2603346],16,0,0,0,5,5,0,0,0,0
CCOc1nccc(-c2c(-c3ccc(F)cc3)ncn2C2CCNCC2)n1 [SB-249175],0,0,0,0,0,11,1,15,0,3
COc1ccc(C)c(Nc2ccnc(Nc3ccc(-c4cnc[nH]4)cc3)n2)c1.Cl [GW784041],17,0,1,22,0,30,19,0,0,8
CN(c1ccc(NC(=O)Nc2cccc(Cl)c2)cc1)c1ccnc(N)n1.Cl [GW830707],2,0,0,10,8,14,0,14,7,0
O=C(O)C(F)(F)F.O=c1[nH]ccc2nc(N[C@@H]3CCNC3)nc(Nc3cc(Cl)cc(Cl)c3)c12 [GSK2188764],84,71,37,60,57,95.9,75,46,19,1
CCNc1nccc(-c2c(-c3ccc(F)cc3)ncn2C2CCN(C)CC2)n1,0,18,0,16,8,0,12,9,0,7
COC(=O)Nc1nc2ccc(Oc3ccc(NC(=O)Nc4cc(C(F)(F)F)ccc4F)cc3)cc2[nH]1.Cl [GW654607],2,0,0,0,15,0,6,6,12,0
Cn1cc(-c2ccc3c(c2)CCN3C(=O)Cc2cc(F)cc(F)c2F)c2c(N)ncnc21 [GSK2634140],15,0,0,0,11,0,27,1,3,0
O=C(Nc1n[nH]c2nc(-c3ccccc3O)ccc12)C1CC1 [SB-711880],0,0,0,0,0,0,3,0,13,0
Nc1ncc(-c2cn[nH]c2)c2scc(-c3ccc4c(c3)CCN4C(=O)Cc3ccccc3)c12 [GSK2593067],33,0,0,0,18,0,56,8,13,0
Cn1cc(-c2cnc(N)c3c(-c4ccc5c(c4)CCN5C(=O)Cc4ccccc4)csc23)cn1 [GSK2593074],0,29,12,0,13,0,11,19,23,4
Nc1ncnc2scc(-c3ccc(NC(=O)Cc4cc(F)ccc4F)cc3)c12.O=C(O)C(F)(F)F [SB-731254-M],16,0,0,10,5,0,17,12,21,11
CCNC(=O)/C=C/c1n[nH]c2cc(Sc3ccccc3C(=O)NC)ccc12,7,0,0,17,27,0,10,33,40,10
COc1cccc(C2=C(Nc3cccc(O)c3)C(=O)NC2=O)c1 [SB-390771],4,17,0,25,34,0,15,28,28,0
COc1ccc(C2=C(Nc3cccc(O)c3)C(=O)NC2=O)cc1 [SB-390766],23,0,0,11,0,0,0,0,39,0

Compound,%Inh (CAMK1) [%],%Inh (CAMK2A) [%],%Inh (CAMK2B) [%],%Inh (CAMK2D) [%],%Inh (CAMK2G) [%],%Inh (CAMK4) [%],%Inh (CAMKK1) [%],%Inh (CAMKK2) [%],%Inh (CASK) [%],%Inh (CDC2L1) [%]
N#Cc1cnc2cc(-c3cnc(CNCCN4CCOCC4)s3)ccc2c1Nc1ccc(Oc2ccccc2)cc1 [GW664114],22,0,0,21,0,0,48,3,15,0
Cc1cc(-c2ccnc(Nc3cccc(C#N)c3)n2)cc(C)c1O [GSK1440913],24,13,11,31,39,0,24,30,0,41
Cc1ccc(Nc2ccnc(Nc3ccc(C)c(F)c3)n2)cc1O.Cl [GW582868],1,96.6,95.3,0,0,0,0,0,13,0
Cc1cccc(Nc2nc(N[C@H]3CCCC[C@H]3N)ncc2C(N)=O)c1.Cl [GSK986310],54,0,0,16,33,72,22,26,56,0
Cl.N#CCc1ccc(Nc2nccc(Nc3ccc(Oc4ccccc4)cc3)n2)cc1 [GW639905],10,0,0,0,0,0,0,0,8,0
Cc1cccc(Nc2nc(NCCN)ncc2C(N)=O)c1 [GSK1292139],59,0,0,14,27,0,18,28,13,0
COC(=O)Nc1nc2ccc(Oc3ccc(CC(=O)Nc4cc(C(F)(F)F)ccc4F)cc3)cc2[nH]1 [GW680903],2,0,0,1,12,0,0,9,0,0
Cc1ccc(O)cc1Nc1ccnc2ccc(C(C)(C)C)cc12 [GW856805],45,7,10,18,22,0,3,26,25,12
CN(c1ccc(F)c(NC(=O)c2cccc(OC(C)(C)C#N)c2Cl)c1)c1ccc2nc(NC(=O)C3CC3)sc2n1,0,1,0,0,8,0,10,0,0,0
Fc1cc(Cl)ccc1Nc1ccnc2cc(-c3ccc(CN4CCOCC4)o3)ccc12 [GW560109],0,0,0,0,0,13,0,0,16,0
COC(=O)Nc1nc2cc(Oc3ccc(NC(=O)Nc4cccc(SC)c4)cc3)ccc2[nH]1.Cl [GW697999],11,18,28,0,12,0,0,0,16,0
Nc1cccc(-c2ccc3c(N)n[nH]c3c2)c1 [GSK2193613],29,0,0,11,26,0,2,13,13,7
Cc1cc(-c2c(-c3ccc(F)cc3)ncn2CCCN2CCOCC2)nc(N)n1 [SB-222517],17,0,30,0,8,13,25,0,33,0
CC(=O)Nc1cn2nc(Oc3cccc(NC(=O)c4cccc(C(F)(F)F)c4)c3)ccc2n1,19,0,15,1,0,0,0,0,17,7
COc1ccc(NC(=O)c2ccoc2)cc1-c1ccc(C(=O)NCC2CC2)cc1 [GW810437],0,0,0,0,0,19,15,30,13,14
NCCC(NC(=O)c1cc(Br)c(-c2ccnc3[nH]ccc23)s1)c1ccccc1.O=C(O)C(F)(F)F.O=C(O)C(F)(F)F (stereo not drawn) [GSK1307810],43,34,0,29,26,0,5,9,27,0
